Results reported in the OligoGym collection.

target: WDR59; experiment: pooled miR-30 sensor sort-seq; sequence = guide strand; details: shRNA
Also: reference of the scale not given here.

Q: How did the sensor-assay potency score (higher = more potent) turn out when TAGACAACACACAAAGCGCAGC was run?
A: -0.806

Q: Which sensor-assay potency score (higher = more potent) does the source give for TAAAGCTAGGATATCGACTATG here?
A: -0.97

Q: Which sensor-assay potency score (higher = more potent) does the source give for TTAGCTTTCATGGTGGATGTGA here?
A: 0.497

Q: Which sensor-assay potency score (higher = more potent) does the source give for TAACACTGTAACACTGGCCCTG here?
A: 0.0657

target: WDR74; experiment: as above; details: shRNA

Q: Which sensor-assay potency score (higher = more potent) does the source give for TGGATCATAAACACGGACCTGG here?
A: 0.064

Q: For ATATCTTCAAAGCATTCTCTTT, which sensor-assay potency score (higher = more potent) is on record?
A: -1.27

Q: For TGTCTCTGTGTCTTCTAGGGGC, which sensor-assay potency score (higher = more potent) is on record?
A: -0.152

Q: TGACAAGCTTCTGTGATCCTGG was tested. Which sensor-assay potency score (higher = more potent) did it give?
A: 0.195

Q: How did the sensor-assay potency score (higher = more potent) turn out when TTCAAGATCCCAGTCTCGGTGC was run?
A: -0.0333

Q: How did the sensor-assay potency score (higher = more potent) turn out when TATCTTCAAAGCATTCTCTTTC was run?
A: -0.0108

Q: For TATCCTCAAGACTCTGTCCAAG, which sensor-assay potency score (higher = more potent) is on record?
A: -0.997

Q: How did the sensor-assay potency score (higher = more potent) turn out when TTCACCGTCCTGTCCGCGCAGC was run?
A: -1.09

Q: With TTCTTCTTTCTCCGTCTCGTTT as the sequence, how does the sensor-assay potency score (higher = more potent) read?
A: -0.81

Q: With TAGTGAGTACTCTCCATAGGTG as the sequence, how does the sensor-assay potency score (higher = more potent) read?
A: -0.709

Q: With TTTCGCTGAAGATTTACCCCTT as the sequence, how does the sensor-assay potency score (higher = more potent) read?
A: 0.223

Q: With TTGAGACTTGAGATAAACCTTA as the sequence, how does the sensor-assay potency score (higher = more potent) read?
A: 0.692

target: WDR7; experiment: as above; details: shRNA

Q: Which sensor-assay potency score (higher = more potent) does the source give for TAGCTGACCATGTAGAACCTGC here?
A: 0.024

Q: How did the sensor-assay potency score (higher = more potent) turn out when TATTGCTTGAACCATCAGGGAG was run?
A: -0.959

Q: How did the sensor-assay potency score (higher = more potent) turn out when ATATTTGGAACACACAACCAAA was run?
A: -1.51

Q: For TTTAGAATCTCAACTGCTGTTA, which sensor-assay potency score (higher = more potent) is on record?
A: 0.0218

Q: How did the sensor-assay potency score (higher = more potent) turn out when TTTGTCCGTCGTGACATCCTGT was run?
A: -0.661

Q: For TTAGACAAACAAGTGATTGATG, which sensor-assay potency score (higher = more potent) is on record?
A: -0.425

Q: For TAAGTGAATCAACAGCAGCAGG, which sensor-assay potency score (higher = more potent) is on record?
A: -1.52

Q: How did the sensor-assay potency score (higher = more potent) turn out when TAACACAGTGCATAGCAGCTAA was run?
A: -0.462

Q: Which sensor-assay potency score (higher = more potent) does the source give for TTGTCCGTCGTGACATCCTGTT here?
A: -0.875

Q: With TTAGGTTTGTCTTTATTGCTTG as the sequence, how does the sensor-assay potency score (higher = more potent) read?
A: 0.201

Q: TGTCTTTATTGCTTGAACCATC was tested. Which sensor-assay potency score (higher = more potent) did it give?
A: -1.06

Q: TTAATTTGCAGTTCTACTGAAA was tested. Which sensor-assay potency score (higher = more potent) did it give?
A: -0.417

target: WDR96; experiment: as above; details: shRNA

Q: TTTCTCTAGAGCTTAATTCTTC was tested. Which sensor-assay potency score (higher = more potent) did it give?
A: -0.586

Q: TACATCTTTACTTTCCATCATG was tested. Which sensor-assay potency score (higher = more potent) did it give?
A: -0.972

Q: TCATCTTGCACAACAAGCGTTC was tested. Which sensor-assay potency score (higher = more potent) did it give?
A: -0.652

Q: With TTTTTGAGTAGTTTCTTGCAGT as the sequence, how does the sensor-assay potency score (higher = more potent) read?
A: -0.3

Q: How did the sensor-assay potency score (higher = more potent) turn out when TACACAAGCACAATCCTCCAGC was run?
A: -0.19

Q: TAATCTTTCAACTTCAGTCTGT was tested. Which sensor-assay potency score (higher = more potent) did it give?
A: 0.842

Q: For TTGCCTTTCAATTTGGTCCTTC, which sensor-assay potency score (higher = more potent) is on record?
A: 0.277

Q: How did the sensor-assay potency score (higher = more potent) turn out when TTACACAAAATGATACTCGATT was run?
A: -0.176

Q: TAGATTTCCGAACAGCTTCTGA was tested. Which sensor-assay potency score (higher = more potent) did it give?
A: -0.901

Q: Which sensor-assay potency score (higher = more potent) does the source give for TAAGTTGTCATAGTGCTCCTTG here?
A: 0.702

Q: Which sensor-assay potency score (higher = more potent) does the source give for TTGCTGATCATAAACGACGTGC here?
A: 0.0797
